In the supplement of paper PMC9694430:

Assays:
Test in all cases: thermal shift delta Tm vs DMSO control; higher = stronger stabilization (binding)
Details in all cases: 12.5 µM; protein concentration 2 µM
LOC_OS02G45750-cb003 = test system: LOC_OS02G45750-cb003
In short: (§1)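 Rice kinase domain constructs, made in E. coli and purified, were placed in 96-well plates at 2 μM in 19.5 μl of 100 mM potassium phosphate pH 7.5, 150 mM NaCl, 10% glycerol and 5 × SYPRO Orange, with compound in DMSO. A temperature ramp from 25°C to 95°C at 0.05°C/s was used for differential scanning fluorimetry. The melting temperature shift is a triplicate mean compared with DMSO-only protein, derived from Boltzmann fits.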

LOC_OS02G54510-cb004 = test system: LOC_OS02G54510-cb004
In short: as §1

LOC_OS03G04050-cb001 = test system: LOC_OS03G04050-cb001
In short: as §1

LOC_OS03G12390-cb001 = test system: LOC_OS03G12390-cb001
In short: as §1

LOC_OS03G27990-cb004 = test system: LOC_OS03G27990-cb004
In short: as §1

LOC_OS03G50450-cb001 = test system: LOC_OS03G50450-cb001
In short: as §1

LOC_OS03G50810-cb003 = test system: LOC_OS03G50810-cb003
In short: as §1

LOC_OS04G35114-cb001 = test system: LOC_OS04G35114-cb001
In short: as §1

LOC_OS04G38480-cb003 = test system: T1, LOC_OS04G38480-cb003
T1 sequence (whole entry): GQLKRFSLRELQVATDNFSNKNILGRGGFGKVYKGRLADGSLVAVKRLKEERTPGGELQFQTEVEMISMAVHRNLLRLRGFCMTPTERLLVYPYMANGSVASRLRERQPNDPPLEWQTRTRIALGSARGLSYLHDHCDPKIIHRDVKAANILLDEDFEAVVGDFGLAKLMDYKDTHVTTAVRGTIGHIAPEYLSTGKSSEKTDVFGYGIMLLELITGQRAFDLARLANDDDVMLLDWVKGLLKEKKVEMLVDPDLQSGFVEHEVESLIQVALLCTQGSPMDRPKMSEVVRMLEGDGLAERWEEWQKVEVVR
In short: as §1

LOC_OS04G41100-cb001 = test system: T2, LOC_OS04G41100-cb001
T2 sequence (whole entry): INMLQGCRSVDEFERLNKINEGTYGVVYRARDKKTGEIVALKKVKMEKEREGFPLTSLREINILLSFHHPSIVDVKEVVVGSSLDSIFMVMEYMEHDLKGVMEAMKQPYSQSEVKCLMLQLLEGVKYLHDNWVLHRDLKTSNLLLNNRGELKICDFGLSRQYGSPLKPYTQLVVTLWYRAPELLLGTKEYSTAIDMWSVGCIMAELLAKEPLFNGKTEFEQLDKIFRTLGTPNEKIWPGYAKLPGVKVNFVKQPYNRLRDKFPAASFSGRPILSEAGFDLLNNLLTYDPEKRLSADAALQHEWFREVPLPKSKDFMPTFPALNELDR
In short: as §1

LOC_OS04G57630-cb004 = test system: LOC_OS04G57630-cb004
In short: as §1

LOC_OS05G07850-cb002 = test system: LOC_OS05G07850-cb002
In short: as §1

LOC_OS05G16824-cb004 = test system: LOC_OS05G16824-cb004
In short: as §1

LOC_OS05G28520-cb001 = test system: LOC_OS05G28520-cb001
In short: as §1

LOC_OS05G30820-cb001 = test system: LOC_OS05G30820-cb001
In short: as §1

LOC_OS05G43570-cb004 = test system: LOC_OS05G43570-cb004
In short: as §1

LOC_OS06G16330-cb003 = test system: LOC_OS06G16330-cb003
In short: as §1

LOC_OS06G22820-cb001 = test system: T3, LOC_OS06G22820-cb001
T3 sequence (whole entry): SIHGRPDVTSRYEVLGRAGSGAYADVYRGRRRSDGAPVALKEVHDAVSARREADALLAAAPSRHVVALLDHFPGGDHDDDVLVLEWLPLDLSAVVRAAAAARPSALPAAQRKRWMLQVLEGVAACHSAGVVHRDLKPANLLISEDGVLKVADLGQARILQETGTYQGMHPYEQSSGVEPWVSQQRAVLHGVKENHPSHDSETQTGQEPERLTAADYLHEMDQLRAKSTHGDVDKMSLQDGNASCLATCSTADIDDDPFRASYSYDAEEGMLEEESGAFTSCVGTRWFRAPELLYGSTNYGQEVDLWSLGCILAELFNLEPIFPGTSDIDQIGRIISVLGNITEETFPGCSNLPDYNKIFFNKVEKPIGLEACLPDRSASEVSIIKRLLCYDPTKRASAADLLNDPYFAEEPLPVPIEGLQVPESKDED
In short: as §1

LOC_OS07G06570-cb004 = test system: LOC_OS07G06570-cb004
In short: as §1

LOC_OS07G07230-cb001 = test system: LOC_OS07G07230-cb001
In short: as §1
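Further: purified Escherichia coli-expressed rice kinase domain construct.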

LOC_OS06G16330-cb003, sequence (as listed by the source): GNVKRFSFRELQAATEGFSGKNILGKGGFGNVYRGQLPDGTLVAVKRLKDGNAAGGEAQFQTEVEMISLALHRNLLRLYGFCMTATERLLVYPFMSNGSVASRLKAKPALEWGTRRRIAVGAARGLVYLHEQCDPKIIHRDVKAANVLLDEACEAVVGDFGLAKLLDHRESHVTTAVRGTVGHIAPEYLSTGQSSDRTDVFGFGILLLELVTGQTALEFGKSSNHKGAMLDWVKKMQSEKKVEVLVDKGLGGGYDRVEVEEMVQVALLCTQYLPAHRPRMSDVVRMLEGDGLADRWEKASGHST

SMILES | thermal shift delta Tm (LOC_OS02G45750-cb003) [°C] | thermal shift delta Tm (LOC_OS02G54510-cb004) [°C] | thermal shift delta Tm (LOC_OS03G04050-cb001) [°C] | thermal shift delta Tm (LOC_OS03G12390-cb001) [°C] | thermal shift delta Tm (LOC_OS03G27990-cb004) [°C] | thermal shift delta Tm (LOC_OS03G50450-cb001) [°C] | thermal shift delta Tm (LOC_OS03G50810-cb003) [°C] | thermal shift delta Tm (LOC_OS04G35114-cb001) [°C] | thermal shift delta Tm (LOC_OS04G38480-cb003) [°C] | thermal shift delta Tm (LOC_OS04G41100-cb001) [°C] | thermal shift delta Tm (LOC_OS04G57630-cb004) [°C] | thermal shift delta Tm (LOC_OS05G07850-cb002) [°C] | thermal shift delta Tm (LOC_OS05G16824-cb004) [°C] | thermal shift delta Tm (LOC_OS05G28520-cb001) [°C] | thermal shift delta Tm (LOC_OS05G30820-cb001) [°C] | thermal shift delta Tm (LOC_OS05G43570-cb004) [°C] | thermal shift delta Tm (LOC_OS06G16330-cb003) [°C] | thermal shift delta Tm (LOC_OS06G22820-cb001) [°C] | thermal shift delta Tm (LOC_OS07G06570-cb004) [°C] | thermal shift delta Tm (LOC_OS07G07230-cb001) [°C]
CC(C)(C)Cn1c(N)nc2ccc(-c3[nH]c(C(C)(C)C)nc3-c3ccc(F)cc3)nc21 | 0.45 | 0.25 | 0.52 | -0.25 | 0.28 | 0.23 | 0.13 | 0.02 | 0.12 | 0.22 | -1.17 | 1.45 | -0.61 | 0.04 | 0.34 | 0.33 | 0.24 | 0.34 | 0.31 | 0.21
Oc1cc(CNC(=S)/C=C/c2cc(O)c(O)c(Br)c2)cc(O)c1O | 0.11 | -0.88 | 0.71 | 0.57 | 0.49 | 0.42 | 0.39 | -1.08 | 0 | -0.03 | 0.49 | -1.85 | -0.73 | 0.47 | 0.99 | 1.46 | 0.61 | 2.08 | 3.05 | 0.45
CCN1CCN(Cc2ccc(Nc3ncc(F)c(-c4cc(F)c5nc(C)n(C(C)C)c5c4)n3)nc2)CC1 | 3.28 | 0.25 | 0.17 | 1.39 | 0.47 | 0.16 | 2.97 | 2.79 | 1.91 | 5.62 | 1.35 | 12.6 | 3.33 | 0.73 | 0.2 | 0.41 | 6.17 | 0.41 | 1.14 | 0.37
C[C@H](CN(C)C)Oc1nc(Nc2cc3cccc(Cl)c3cn2)cnc1C#N | 2.56 | 0.35 | 0.34 | 1.56 | 0.61 | 0.13 | 1.33 | 1.48 | 1.13 | 0.28 | -0.04 | 5.49 | 3.41 | 0.32 | 0.46 | 0.43 | 1.98 | 0.49 | 0.8 | 0.34
Cc1ccc(NC(=O)c2ccc(CN3CC[C@H](N(C)C)C3)c(C(F)(F)F)c2)cc1Nc1nccc(-c2cncnc2)n1 [Bafetinib (INNO-406)] | 0.37 | 3.32 | 0.29 | 0.16 | 0.43 | 0.25 | 0.34 | 0.18 | 0.66 | 0.35 | 0.08 | 0.37 | -2.81 | 1.08 | 0.77 | 0.5 | -0.31 | 0.4 | 1.66 | 0.62
CN1CCN(c2ccc(OC(F)(F)F)c(Nc3ncc4c(n3)-c3c(c(C(N)=O)nn3CCO)CC4)c2)CC1 | 0.67 | -0.01 | 0.33 | 1.65 | -0.02 | -0.04 | 0.54 | 1.58 | -0.15 | 0.74 | 2.32 | 0.85 | -0.84 | 0.63 | 0.48 | 0.54 | 0.46 | 0.49 | 1.36 | 0.02
C=CC(=O)Nc1cccc(Sc2nc(Nc3ccc(N4CCN(C)CC4)cc3)ncc2Cl)c1 | 1.15 | 0.86 | 0.43 | 2.55 | 2.86 | 1.29 | 4.92 | 4.33 | 1.07 | 1.47 | 4.52 | 11.5 | 7.67 | 7.81 | 2.25 | 0.95 | 5.61 | -0.33 | 0.28 | 0.95
CCn1c(C(=O)N(C2CC2)C2CC2)cc2c3c(ncn3C)c(Nc3cc(C)n(C)n3)nc21 | 1.23 | 0.33 | 0.44 | 1.55 | 0.13 | 0.66 | 1.38 | 2.5 | 1.2 | 0.58 | 0.17 | 6.42 | 2.92 | 0.88 | 0.47 | 0.51 | 2.11 | 0.64 | 1.49 | 0.76
CN(c1ccccc1CNc1nc(Nc2ccc3c(c2)CC(=O)N3)ncc1C(F)(F)F)S(C)(=O)=O | 11.6 | 1.85 | 0.4 | 6.91 | 2.93 | 3.16 | 5.31 | 5.87 | 3.54 | 2.86 | 3.74 | 11.3 | 11.6 | 2.32 | 4 | 0.97 | 7.19 | -0.04 | 1.23 | 0.27
Cc1cn(-c2cc(NC(=O)c3ccc(C)c(Nc4nccc(-c5cccnc5)n4)c3)cc(C(F)(F)F)c2)cn1 [Nilotinib (AMN-107)] | 0.19 | 0.17 | 0.37 | 0.05 | 0.02 | 0.23 | 0.16 | -0.37 | 0.3 | 0.57 | -0.2 | -0.28 | -8.56 | 0.53 | 0.44 | 0.26 | -0.09 | 0.72 | 0.96 | 0.47
CONC(=O)c1ccccc1Nc1cc(Nc2cc(C)nn2C(C)C)ncc1Cl | 1.44 | 0.08 | 0.47 | 1.86 | 0.55 | 0.47 | 1.12 | 0.79 | 2.41 | 0.42 | 0.41 | 5.58 | 8.82 | 0.25 | 0.17 | 0.39 | 6.46 | 0.47 | 1.77 | 0.55
O=C(NCc1ccccc1)c1csc(Nc2ccncn2)n1 [Thiazovivin] | 0.91 | 0.46 | 0.67 | 1.49 | 0.04 | 0.18 | 0.53 | 1.56 | 0.41 | 0.67 | 0.16 | 2.6 | -1.42 | 0.2 | 0.36 | 1.22 | 0.41 | 0.56 | 0.66 | -0.04
